From PubChem
This is a sample that favours compounds with a hit; in the whole collection about 3.6% have one here.
CF NFkB block: inhibitors of PAF-induced NF-kB signaling, primary screen, cell-based, GFP fluorescence, uHTS. KKLEB NF-kB-GFP reporter, GFP fluorescence overnight. hit rate 0.86% among 360,000. inhibition, % at 5 µM. AID 588850, 2011;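 active means at least 50% inhibition at 5 µM, scaled per plate between neutral and stimulator controls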;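 further: PAF is a Pseudomonas aeruginosa culture filtrate used as stimulus; plate controls were PAF-stimulated DMSO wells for no effect and unstimulated DMSO wells for full effect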
Mdm2 MdmX PPI: inhibitors of human Mdm2-MdmX association, primary screen, cell-based, luminescence, split luciferase, SaOS-2, uHTS; SaOS-2 split-luciferase Mdm2/MdmX complementation; inhibition, % at 8 µM; hit rate 3% among 330,000;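 active means inhibition of at least 50% at 8 µM in the primary screen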
Target sequence (O15151 whole entry, looked up): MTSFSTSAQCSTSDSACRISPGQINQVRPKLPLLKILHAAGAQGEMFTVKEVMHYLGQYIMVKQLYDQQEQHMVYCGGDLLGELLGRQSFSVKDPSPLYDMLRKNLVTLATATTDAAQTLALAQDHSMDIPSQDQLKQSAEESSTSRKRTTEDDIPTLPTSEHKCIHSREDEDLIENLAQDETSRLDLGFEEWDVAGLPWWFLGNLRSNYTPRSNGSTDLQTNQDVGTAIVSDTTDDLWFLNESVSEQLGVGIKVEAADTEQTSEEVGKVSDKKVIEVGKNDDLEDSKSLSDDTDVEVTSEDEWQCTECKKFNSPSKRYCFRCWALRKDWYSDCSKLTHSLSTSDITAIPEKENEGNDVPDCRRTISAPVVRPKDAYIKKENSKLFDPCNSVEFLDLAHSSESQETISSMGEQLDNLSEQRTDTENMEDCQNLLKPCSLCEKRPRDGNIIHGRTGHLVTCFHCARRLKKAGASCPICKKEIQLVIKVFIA
Target sequence (Q00987 whole entry, looked up): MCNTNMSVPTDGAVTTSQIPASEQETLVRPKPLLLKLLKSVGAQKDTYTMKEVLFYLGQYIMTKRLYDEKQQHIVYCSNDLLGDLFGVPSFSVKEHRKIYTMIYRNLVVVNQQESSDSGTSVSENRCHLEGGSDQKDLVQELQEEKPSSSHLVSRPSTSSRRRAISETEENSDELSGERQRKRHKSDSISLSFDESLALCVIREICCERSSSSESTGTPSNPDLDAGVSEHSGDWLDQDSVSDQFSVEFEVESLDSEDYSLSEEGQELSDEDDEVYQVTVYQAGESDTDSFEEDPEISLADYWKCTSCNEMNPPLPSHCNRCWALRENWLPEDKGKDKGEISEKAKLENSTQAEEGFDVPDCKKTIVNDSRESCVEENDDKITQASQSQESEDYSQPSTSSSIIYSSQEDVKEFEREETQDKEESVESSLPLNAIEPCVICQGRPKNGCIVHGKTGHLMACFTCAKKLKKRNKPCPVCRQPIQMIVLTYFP
HSP90 refold inh: HSP90 inhibitors, primary screen, cell lysate, luminescence | Rabbit reticulocyte lysate, luciferase refolding luminescence, 3 h | inhibition, % at 5.6 µM | hit rate 0.91% among 290,000;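 active means inhibition above the screen-wide mean plus 3 SD, computed separately per campaign, cut at about 16% in these data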;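 further: 0% = DMSO wells and 100% = 60 µM geldanamycin wells; inhibitors lower the luminescence because luciferase stays unfolded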
Peg3 prom inh: Peg3 promoter-driven luciferase inhibitors, primary screen, cell-based, HeLa, luciferase luminescence; HeLa PEG-Prom luciferase reporter, overnight; inhibition, % at 20 µM; hit rate 1.7% among 360,000; AID 588405, 2011;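 active means inhibition of at least 50% at 20 µM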
KKLEB cytotox: cytotoxicity in KKLEB CF airway cells, primary screen, cytotoxicity control for CF NF-kB inhibitor project, cell-based, uHTS, fluorescence assay plates; KKLEB CF airway cells viability, ATPlite luminescence, overnight; active compounds read low; cells stimulated with P. aeruginosa culture filtrate; activity change (cytotoxicity), % at 5 µM; hit rate 0.36% among 360,000; AID 602141, 2011;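 active means corrected activity change at or below -50% at 5 µM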
LGR2 inh: inhibitors of bursicon-induced LGR2 CRE-luciferase signal, primary screen, cell-based, HEK293, CRE-luciferase reporter, bursicon stimulation; bursicon-stimulated, 4 h; inhibition, % at 9.99 µM; hit rate 0.35% among 380,000; AID 720647, 2013; Drosophila bursicon receptor LGR2 (rickets);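 active means drop in luminescence signal, shown as inhibition above about 50% in the replicate tests, limit read from the data, passing the limit was not always enough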;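 further: agonist challenge used bursicon conditioned medium at about half maximal strength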
Mdm2-MdmX conf: Mdm2-MdmX complex disruptors, retested hits, confirmation, luminescence, single concentration; shares compounds with Mdm2 MdmX PPI; Mdm2-MdmX binding, luminescent assay; inhibition, % at 8 µM; hit rate 55% among 10,000; AID 489028, 2010; in the data active means inhibition above about 40%
FLuc counter: full-length luciferase signal inhibition, confirmation, counter-screen for Mdm2/MdmX interaction inhibitor project, cell-based, single concentration, SaOS-2; shares compounds with Mdm2 MdmX PPI; SaOS-2 full-length luciferase counterscreen, luminescence; inhibition, % at 8 µM; hit rate 77% among 6,200;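 active means mean inhibition at 8 µM reaching about 37%, which flags the compound as non-specific, limit read from the data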;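 further: p53-null SaOS-2 cells with luciferase driven by a doxycycline-inducible promoter; compound on cells about two nights before reading with doxycycline added after day one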
The depositor's hits bear a star; · = no result shown.

SMILES	CF NFkB block	Mdm2 MdmX PPI	HSP90 refold inh	Peg3 prom inh	KKLEB cytotox	LGR2 inh	Mdm2-MdmX conf	FLuc counter
COc1cc(C(=O)N/N=C(\Cc2ncc[nH]2)c2ccccc2)cc(OC)c1OC	3.2	53.6*	1.5	27.9	-1.4	3.6	50.0*	23.7
C[C@H](CO)N1C[C@H](C)[C@H](CN(C)C(=O)c2ccccc2F)Oc2ncc(-c3cccnc3)cc2C1=O	·	·	·	·	·	16.3	·	·
O=C(CNC(=O)c1cccc(S(=O)(=O)N2CCc3ccccc32)c1)Nc1ccc(F)c(F)c1F	6.1	80.9*	·	21.2	-19.2	16.7	84.2*	62.1*
O=C(NCC[C@H]1CC[C@@H](NS(=O)(=O)c2cccc(F)c2)[C@@H](CO)O1)C1CC1	·	·	·	·	·	2.5	·	·
CCN(CC)CCN(C(=O)/C=C/c1cccs1)c1nc2ccc(F)cc2s1	6.4	52.1*	-0.6	-34.6	-9.1	-2.7	19.8	·
Cc1ccc2nc(-c3ccccc3)nc(SC(C)C(=O)NCc3cccs3)c2c1 (stereo not drawn)	·	62.9*	2.0	·	·	·	-10.1	·
CCC(=O)Nc1ccc2c(c1)OC[C@@H](C)N(Cc1ccccn1)C[C@H](C)[C@H](OC)CN(C)C2=O	·	·	·	·	·	-1.1	·	·
CSc1nc(SCC(=O)O)c2c3c(sc2n1)COC(C)(C)C3	-8.6	-31.8	10.8	1.8	8.4	-2.4	·	·
N#C[C@@H]1[C@H](c2ccc(C3=CCCCC3)cc2)[C@H](CO)N1C(=O)Nc1ccccc1F	·	·	·	·	·	16.0	·	·
NC1=NC(=Nc2cccc(Cl)c2)c2ccccc21	24.3	51.3*	0.7	9.3	-14.3	-6.0	15.7	·
Cc1ccccc1S(=O)(=O)N1CC(=O)N2[C@H](CO)[C@H](c3ccc(C#CC4CC4)cc3)[C@H]2C1	·	·	·	·	·	-2.1	·	·
O=C(Nc1ccccc1F)N[C@H]1C=C[C@@H](CC(=O)N2CCCCC2)O[C@H]1CO	·	·	·	·	·	4.4	·	·
CCN(CC)CCC(=O)N1c2ccccc2Sc2ccc(Cl)cc21	-5.8	56.3*	·	-19.0	-8.6	-3.8	38.5	65.2*
CCOC(=O)/C(C#N)=C/c1cc2ccccc2nc1Cl	9.2	26.6	-1.3	16.4	-3.7	-5.2	·	·
O=C(c1cc(C(=O)NCCc2ccccc2)c(=O)n(CCc2ccccc2)c1)c1cc(Cl)ccc1O	35.7	73.8*	0.9	51.9*	-24.1	12.5	53.7*	61.3*
CCCCCCCNC(=O)C1(CC2CC(c3ccc(Cl)cc3)=NO2)CCN(C(=O)Cc2ccc(F)cc2)CC1 (stereo not drawn)	14.8	29.6	-0.7	19.1	-23.0	-8.5	·	·
CC1(C)Oc2ccc3ccc(=O)oc3c2C[C@H]1O[C@@H]1O[C@H](CO)[C@@H](O)[C@H](O)[C@H]1O	-10.7	-29.3	·	9.4	-2.6	-4.3	·	·
O=C(O)[C@@H]1[C@@H](CO)[C@@H]2Cn3c(ccc(-c4ccccc4)c3=O)[C@@H]2N1CCc1ccccc1	·	·	·	·	·	7.1	·	·
O=C(c1nn2c(C(F)(F)F)cc(-c3ccco3)nc2c1Br)N1CCCc2ccccc21	18.2	56.7*	6.1	60.4*	-21.0	·	44.0*	48.3*
COc1ccc(-n2c(C)c([N+](=O)[O-])c3ccc(O)c(CN4CCCCC4)c32)cc1	73.3*	77.3*	2.0	10.0	-33.2	·	58.4*	28.9
CC(C)CC(=O)Nc1ccc(-c2cn3ccsc3n2)cc1	0.9	-54.0	7.8	-134.2	-10.0	2.7	·	·
CC(=O)Nc1ccc(Nc2nc(-c3sc(C)nc3C)cs2)cc1	-0.3	29.8	-2.0	-76.2	4.9	-11.7	·	·
C=CCNc1nc2c(c(=O)[nH]c(=O)n2C)n1CC(O)COc1ccc2ccccc2c1 (stereo not drawn)	-10.3	58.6*	1.6	34.4	-0.1	-1.9	19.6	·
COc1ccccc1NC(=O)c1nc(S(=O)(=O)Cc2ccccc2)ncc1Cl	82.9*	97.1*	-3.2	104.5*	-85.3*	-17.0	70.0*	50.5*
CN1Cc2cccc3c2C(Cc2ccccc2S3)C1 (stereo not drawn)	7.6	22.7	-3.5	8.1	-3.7	23.2	·	·
SMILES	CF NFkB block	Mdm2 MdmX PPI	HSP90 refold inh	Peg3 prom inh	KKLEB cytotox	LGR2 inh	Mdm2-MdmX conf	FLuc counter
COC(=O)c1ccc(NC(=O)c2ccccc2C(=O)Nc2ccc(C(=O)OC)cc2)cc1	-11.4	0.5	·	-3.0	1.8	·	·	·
C[C@H](CO)N1C[C@H](C)[C@H](CN(C)C)Oc2cc(C#CCN(C)C)ccc2S1(=O)=O	·	·	·	·	·	-16.6	·	·
Cc1ccc([N+](=O)[O-])cc1NC(=S)NC(=O)c1cccs1	-3.4	61.9*	1.8	20.3	5.0	6.8	17.5	·
CC(C)COc1cccc(-c2cc(C(=O)N/N=C/c3ccncc3)c3ccccc3n2)c1	-50.2	80.5*	13.1	-132.9	-18.0	-9.2	84.3*	47.2*
CC1CCN(CCCn2c(SCC(=O)Nc3ccccc3Cl)nc3ccccc3c2=O)CC1	-16.3	32.0	-2.2	8.7	-9.4	8.4	·	·
O=C(O)C[C@@H]1C[C@@H]2c3cc(NC(=O)c4ccc5c(c4)OCO5)ccc3O[C@@H]2[C@H](CO)O1	·	·	·	·	·	-14.9	·	·
O=C1c2ccccc2C2=Nc3ccccc3SC(c3ccc(Cl)cc3)C12 (stereo not drawn)	5.3	87.2*	-2.9	14.9	-0.1	18.4	47.4*	78.1*
CCn1c(=O)cc(SCC(=O)N2CCN(c3ccccc3OC)CC2)c2ccccc21	-42.6	62.2*	-2.0	3.5	13.6	·	37.4	·
C[C@H](CO)N1C[C@H](C)[C@@H](CN(C)C(=O)Nc2ccc3c(c2)OCO3)Oc2ccc(NC(=O)Cn3cnnn3)cc2CC1=O	·	·	·	·	·	20.4	·	·
CCCCCCCCNC(C)C(O)c1ccc(SC(C)C)cc1 (stereo not drawn)	5.0	95.1*	3.3	103.9*	-29.4	2.3	15.2	·
CC(=O)N1CC(=O)N2[C@H](C1)[C@@H](c1ccc(C#CC(C)C)cc1)[C@@H]2CO	·	·	·	·	·	-3.0	·	·
O=C(CCS(=O)(=O)c1ccc(Cl)cc1)Nc1nc(-c2ccncc2)cs1	26.1	96.6*	-5.3	11.7	-21.9	6.5	55.5*	25.6
CC(C)NC(=O)N(C)C[C@H]1Oc2cc(C#C[C@H](C)O)ccc2S(=O)(=O)N([C@@H](C)CO)C[C@H]1C	·	·	·	·	·	-8.7	·	·
